FECH block – human FECH heme synthesis enzyme inhibition | P22830 | purified FECH, Ni-mesoporphyrin absorbance 550 nm | calls only at 10 µM (by protocol) | 20,000 tested, 3.3% active;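 active = enzyme reaction rate more than 3 SD below the solvent-only control wells on the same plate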;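 also: lower slope than DMSO wells means FECH inhibition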
Target sequence (P22830 whole entry, looked up): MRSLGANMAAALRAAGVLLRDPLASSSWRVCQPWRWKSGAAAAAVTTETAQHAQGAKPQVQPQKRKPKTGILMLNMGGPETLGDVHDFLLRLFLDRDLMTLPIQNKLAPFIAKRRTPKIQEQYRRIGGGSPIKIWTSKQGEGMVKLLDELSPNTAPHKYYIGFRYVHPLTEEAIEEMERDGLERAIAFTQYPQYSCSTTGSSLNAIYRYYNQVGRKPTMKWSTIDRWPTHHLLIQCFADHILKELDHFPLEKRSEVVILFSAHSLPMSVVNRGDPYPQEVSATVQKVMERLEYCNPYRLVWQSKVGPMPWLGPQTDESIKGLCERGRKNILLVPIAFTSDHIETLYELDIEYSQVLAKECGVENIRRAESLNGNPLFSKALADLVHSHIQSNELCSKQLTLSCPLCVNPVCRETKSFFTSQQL
* marks the source's active call; other numbers are inactive results; i = inactive; + = active, no number. Many of the other results were omitted from the sample, so hits are more common in it than they were.

SMILES	FECH block
COc1cccc(-c2ccc(C(=O)c3ncc[nH]3)cc2)c1OC	i
Cc1ccc(CN2CCN(CC(=O)Nc3ccc(C)cc3)S2(=O)=O)cc1	i
CCn1nc(C(C)C)cc1-c1n[nH]c(Cc2ccccc2)n1	i
CCOc1ccccc1C(=O)Nc1ccccc1Sc1c(C)c(C)nc2ncnn12	i
CCOc1ccc(NC(=O)CN2CCN(Cc3ccc(F)cc3)S2(=O)=O)cc1	i
CC(C)NC(=O)[C@@H]1C[C@@H](N)CN1Cc1ccnc(C(C)C)n1	i
Cc1ccc(N2C(=O)CCS2(=O)=O)cc1S(=O)(=O)N1CCN(c2ncccn2)CC1	i
CCCc1c(C)nc2nc(-c3ccco3)[nH]n2c1=O	i
Cc1cc(C)n2nc(CN(c3cccc(Cl)c3)S(=O)(=O)c3ccccc3)nc2n1	i
CC(CNC(=O)c1ncc[nH]1)Oc1cccnc1 (stereo unspecified)	i
Cc1ccc(C)c(NS(=O)(=O)c2ccc(N)c(S(N)(=O)=O)c2)c1	+
Cc1ccc(S(=O)(=O)NCCn2c(C(F)(F)F)nc3cccnc32)cc1	i
CCCC(=O)N(Cc1nc2nc(C)cc(C)n2n1)c1cccc(Cl)c1	i
CCc1[nH]c2c(CNC(=O)[C@H]3[C@@H]4C=C[C@@]5(CN(C)C(=O)[C@@H]35)O4)cc(C)cc2c1C	i
CCOc1ccccc1C(=O)Nc1ccc(Sc2c(CC)c(C)nc3ncnn23)cc1	+
CCN(CC)C1CCN(C(=O)CCC(=O)NC2CCCCCCC2)C1 (stereo unspecified)	+
CCc1ccccc1NCc1cc(=O)n2[nH]c(NCc3ccc(F)cc3)nc2n1	i
COc1ccc(CN(C)Cc2coc3ccccc3c2=O)c2cccnc12	i
Cc1ccc(C(=O)N(Cc2nc3nc(C)cc(C)n3n2)c2ccc(Cl)cc2)cc1	i
CCOc1ccc(NC(=O)NCCn2c(-c3ccncc3)nc3cccnc32)cc1	i
Cc1ccc(NC(=O)N2CCC(n3cnc4cccnc43)CC2)cc1Cl	i
CC(=O)Nc1ccsc1C(=O)N(C)CC1(CO)CCC1	i
CCCc1c(C)nc2ncnn2c1Sc1ccc(NC(=O)c2ccccc2Cl)cc1	+
O=C1CCC2(CCN1)CCN(c1ncccc1Cl)CC2	i
Cc1sc2ncnc(N(C)CCCc3nccn3C)c2c1C	i
SMILES	FECH block
CCCCNS(=O)(=O)c1ccc(N2C(=O)CCS2(=O)=O)cc1	i
NCC1Cc2cc(-c3ccc4occc4c3)cc(F)c2O1 (stereo unspecified)	i
COc1c(Cl)cc(Cl)cc1CN1CCOCC(CN(C)C)C1 (stereo unspecified)	i
CSc1ccc(CNC(=O)COc2cc(C)nc(-c3ccc(C)cc3)n2)cc1	i
CCc1c(C)nc2ncnn2c1Sc1ccc(NC(=O)Nc2cc(OC)c(OC)c(OC)c2)cc1	+
COc1ccc(Nc2cc(C)nc(N3CCN(S(=O)(=O)c4cc(C(C)(C)C)ccc4OC)CC3)n2)cc1	i
CCCc1cc(Sc2ccc(NC(=O)CC)cc2)n2ncnc2n1	i
CCOc1ccc(N(Cc2nc3nc(C)cc(C)n3n2)C(=O)c2ccccc2C)cc1	i
COc1cc(Nc2cc(-n3nc(C)cc3C)ncn2)cc(OC)c1	+
CCN1C(SCC(=O)N2CCN(c3ccccc3)CC2)=NS(=O)(=O)c2ccccc21	+
CC(C)(C)c1ccc(-c2nc3nc(CN4CCN(c5ccc(F)cc5)CC4)cc(=O)n3[nH]2)cc1	i
Cc1cc(NC(=O)CCC2CCCC2)n(-c2ncnc3c2cnn3-c2cccc(Cl)c2)n1	i
CSc1ccc(CNC(=O)CSc2cc(Oc3cc(C)cc(C)c3)ncn2)cc1	+
Nc1nc(N2CCCCCC2)ncc1S(=O)(=O)c1cccs1	+
CCc1ccccc1NC(=O)CN1CCN(Cc2ccccc2C)S1(=O)=O	i
CCc1ccccc1NCc1cc(=O)n2[nH]c(-c3ccccc3C)nc2n1	i
COc1cccc(NC(=O)CN2CCCN(Cc3cccc(C)c3)S2(=O)=O)c1	+
CCCCN(CC)c1ncc(NS(=O)(=O)c2cccc(F)c2)cc1C(=O)O	i
Cc1ccccc1CCC1CCCN(CCO)C1 (stereo unspecified)	i
Cc1ccc(-c2cc(C(=O)N3Cc4cnn(CCO)c4C3)n[nH]2)s1	i
Cc1nn2cc(CNC(=O)CCc3n[nH]c4c3CCCC4)nc2s1	i
CC(CO)CN(Cc1ccccc1)C(=O)Cc1ccc(O)c(Cl)c1 (stereo unspecified)	i
O=C(NCC1(Cn2cccn2)CC1)C1CNCCO1 (stereo unspecified)	i
CC(=O)Nc1ccc(-c2nc(-c3ccc4c(c3)Sc3ccccc3C(=O)N4C)no2)cc1	i
Cc1nccn1C(C)c1nc(C2CC2)nn1-c1cccc2cccnc12 (stereo unspecified)	i
SMILES	FECH block
CCC1=C(c2ccc(OC)cc2)S(=O)(=O)N(CC(=O)NCc2cccc(Br)c2)C1=O	i
CCc1nc(OCC(=O)NCc2cccc(OC)c2)c2c(-c3ccc(F)cc3)noc2n1	+
Cc1ccc(C2=CC(c3ccccc3Cl)n3nc(NS(C)(=O)=O)nc3N2)cc1 (stereo unspecified)	i
Cc1nccn1CCC1CCN(C(=O)c2cccc(C3CCNC3)c2)CC1 (stereo unspecified)	i
CCOCCCNC(=O)CN1c2ccc(CC)cc2-c2ccccc2S1(=O)=O	+
CCCc1cc(=O)n2[nH]c(CNc3ccc(C)c(C)c3)nc2n1	+
Cc1cccc(-c2cc(N3CCN(S(=O)(=O)c4ccc(CC(C)C)cc4)CC3)ncn2)c1	+
CC(C)(C)c1ccc(-c2nc3nc(CN4CCCCC4)cc(=O)n3[nH]2)cc1	i
Cc1cc(N2CCCCC2)nc(N2CCN(S(=O)(=O)c3ccccc3)CC2)n1	i
CCc1nnc(CNC(=O)c2[nH]c3ccccc3c2CC)s1	i
O=C1NCC2(CCCN(Cc3nc(-c4ccco4)no3)CC2)O1 (stereo unspecified)	i
Cc1cc(C)c(C(=O)NC(c2cccnc2)c2ccc(C)c(C)c2)c(=O)[nH]1 (stereo unspecified)	i
Fc1cccc(F)c1CCC1CCCN(Cc2cscn2)C1 (stereo unspecified)	i
CCc1ccc(S(=O)(=O)NCCn2c(C(F)(F)F)nc3cccnc32)cc1	i
O=S(=O)(NCc1nc2cccnc2n1C1CC1)c1ccc(Cl)cc1	i
CCc1c(C)nn(CCNC(=O)c2cnn3ccn(C)c23)c1C	i
COc1ccc(Cl)cc1S(=O)(=O)N1CCC(n2c(C(F)(F)F)nc3cccnc32)CC1	i
Cc1nc2ncnn2c(Sc2ccccc2NC(=O)c2ccc(Cl)cc2)c1C	i
O=C(CCC(=O)N1CCOC2(CNCCOC2)C1)NC1CCCC1 (stereo unspecified)	i
CC(C)c1nccc(C2CC(=O)Nc3c2c(-c2cccnc2)nn3C)n1 (stereo unspecified)	i
COc1ccc(CNc2nc3nc(CNc4ccccc4F)cc(=O)n3[nH]2)cc1	i
COc1ccc(C(=O)Nc2nc3n(n2)C(c2ccc(F)cc2)C=C(c2ccc(C)cc2)N3)cc1 (stereo unspecified)	i
O=C(CSCc1ccccc1Cl)NCc1noc(-c2ccco2)n1	i
Cc1ccc(N2CCCS2(=O)=O)cc1NC(=O)c1ccc2c(c1)OCO2	i
O=S(=O)(Nc1nc2n(n1)C(c1c(F)cccc1Cl)C=C(c1ccccc1)N2)c1ccccc1 (stereo unspecified)	+
CCCC(=O)Nc1nc2n(n1)C(c1ccccc1Cl)C=C(c1ccccc1)N2 (stereo unspecified)	i
COc1ccc(C(=O)N2CCc3c(c(C(=O)NCc4ccccc4)nn3C)C2)cc1	i

High-throughput results: PubChem, Corson Lab, School of Medicine, Indiana University
